The text below walks through data of ChEMBL document CHEMBL4513216, “Probing the Open Global Health Chemical Diversity Library for Multistage-Active Starting Points for Next-Generation Antimalarials” (ACS Infect Dis, 2020).

SMILES strings stand for the structures. In all, about 68,000 compounds went through this assay and about 2,700 (4%) showed an effect of 50% or more. What follows is part of a selection rich in strong results, with near analogues and random picks from the rest.

The subject of this assay is Plasmodium berghei. As to the kind of experiment: Screen against P. berghei liver stage (PbLuc), transformed with Luciferase, at 2uM. The note with it: tested at 2 uM. It is filed as functional, HepG2.
`CCCc1nc(CNc2cccc(C(=O)N3CCCC(O)C3)c2)no1` (centres undefined): the INHIBITION came to 24.55%.
On to `CCNC(=O)[C@@H]1C[C@H](NC(=O)c2ccc(C)s2)CN1Cc1ccc(C)o1`, for which the INHIBITION is reported as -12.44%.
As for `CC(=O)NC1CCCN(C(=O)Nc2nnc(C(C)C)s2)C1` (centres undefined), the INHIBITION was found to be 20.14%.
The value for `Cn1cc(C2CCCN2C(=O)COCCOc2ccccc2)cn1` (centres undefined) was -24.75%; that for `O=C(COCc1ccco1)Nc1cc(C(F)(F)F)c[nH]c1=O` was 66.2%.
Take `CCOCC1CN(Cc2cnn(C)c2)Cc2nn(CC3CC3)cc21` (centres undefined): the INHIBITION is reported as -50.35%.
The value for `CS(=O)(=O)N1CCC(c2nnc(Cn3ccnc3)n2C2CC2)CC1` was -13.72%; that for `O=C(CC1COCCN1)N1CCC2(CCc3ccccc32)CC1` (centres undefined) was 50.32%.
Consider `COCC1CN(C(=O)Cc2cccs2)Cc2c1cnn2C` (centres undefined), for which the INHIBITION is listed as -41.11%.
In the case of `CCc1noc(CN(CC(=O)N2CCCCC2)c2ccc(C)cc2)n1`, the INHIBITION was 38.67%.
The value for `c1cncc(-c2noc(CN3CCOC(Cn4cccn4)C3)n2)c1` (centres undefined) was -0.12%; that for `CCOCCN1CCO[C@H]2[C@H](OCc3ccccn3)CC[C@@H]21` was 55.07%.
The result for `Cc1cccc(CN2C(=O)C[C@H]3[C@@H]2CCN3Cc2ccccn2)n1` reads -11.91%; that for `c1ccc2c(c1)SCCC2NCc1ccc(N2CCOCC2)cc1` (centres undefined), 15.16%; that for `CC1CCN(CC(=O)N(C)CCc2noc(C3CC3)n2)C1=O` (centres undefined), 27.73%.
As for `c1cnc(N2CCC3(CC2)CC(NCC2CC2)c2ccccc23)nc1` (centres undefined), the INHIBITION is 33.11%.
In the case of `CN(C)C(=O)CO[C@H]1CO[C@@]2(CCN(Cc3ccsc3)C2)C1`, the INHIBITION is given as -9.99%.
As to `CCc1nc(CN2CCCC(NCCn3cncn3)C2)no1` (centres undefined), the INHIBITION is 35.56%.
For `CC(=O)N1CC[C@H]2OCC[C@@]2(C(=O)NCc2cnc(C)cn2)C1`, the INHIBITION is -41.74%.
With `Cn1ccc(CS(=O)(=O)Cc2ccccc2)cc1=O`, the INHIBITION was 36.53%.
The value for `COc1ccc(C(CC(=O)O)NC(=O)CCc2cccs2)cc1OC` (centres undefined) was 36.38%; that for `CN(C)CCN1CCCC12CCN(Cc1nccn1C)CC2` was 37.75%; that for `Cn1ncc2c(=O)[nH]c(CN3CCCC3CC3CCCCC3)nc21` (centres undefined) was -5.15%.
With `COCCOC1CCN(C(=O)NCc2coc3ccccc23)CC1`, the INHIBITION was 40.88%.
For `COc1ccc(CNC(=O)CCn2cc(C)cn2)cc1C`, the INHIBITION is -14.47%.
For the compound `Cc1cnc2n(c1=O)CC(C(=O)Nc1ccccc1Cl)CS2` (centres undefined), the INHIBITION came to -51.94%.
The value for `CC[C@@H]1N(Cc2ccsc2)CCC[C@]12CCC(=O)N2C` was 62.46%; that for `Cc1nnc2n1CCN(C(=O)CN1C(=O)CSc3ccccc31)C2` was -14.79%; that for `CC(C)(C)C(O)CN1CCN(Cc2cccc(C#N)c2)CC1` (centres undefined) was -4.89%.
The result for `CN(C)C(=O)CCC[S+]([O-])Cc1ccc(Cl)c(Cl)c1` (centres undefined) reads -32.8%; that for `O=C(N[C@]12CC1CN(C(=O)c1ccco1)C2)c1ccco1` (some centres undefined), -50.87%; that for `CCn1cc(S(=O)(=O)N2CCC3(CCCN(CC4CCC4)C3=O)C2)cn1` (centres undefined), 13.58%.
For `Cc1nc(CCNC(=O)NC(C)Cn2cccn2)cs1` (centres undefined), the INHIBITION is given as 38.76%.
The result for `Cc1cccc(CN2CCN(c3nc(CO)cs3)CC2)c1` reads 86.36%; that for `CCn1cnnc1CNC(=O)N1CCCCCC1`, -8.32%.
The result for `O=c1ccc(-c2cccs2)nn1CN1CCOC(c2ccccc2)C1` (centres undefined) reads -30.87%.
Regarding `COc1ccccc1[C@@H]1CN(Cc2c(C)noc2C)C[C@H]1C(=O)O`, the INHIBITION worked out at 68.39%.
The result for `COCc1nnc(C(=O)N2CCC(N3CCCCC3)CC2)o1` reads 57.89%; that for `COc1ccnc(NC2CCN(CC(=O)N3CCCC3)CC2)n1`, 72.05%.
The result for `NCC1CCC(C(NC(=O)c2ccccn2)c2ccccn2)CC1` (centres undefined) reads 8.1%; that for `CC(=O)N1CC2(CCCN2Cc2ccc(Cl)cc2)Cc2ccccc21` (centres undefined), 6.9%; that for `CCS(=O)(=O)CC(=O)NC(C)c1ccccc1Oc1ccccc1` (centres undefined), -28.15%.
Consider `Cc1ccc(C(=O)N2CCC(Oc3c(C)cccc3C)CC2)c(=O)[nH]1`, for which the INHIBITION was -11.33%.
For the compound `CCn1nc(C)c2nc(C(C)C)nc(NCCCn3cccn3)c21`, the INHIBITION is given as -25.67%.
Consider `C=C(C)COc1cccc(C(=O)N(CC)Cc2nc(COC)no2)c1`, for which the INHIBITION worked out at -18.57%.
With `CC(C)CN(C)Cc1c[nH]nc1-c1ccc(F)cc1F`, the INHIBITION is -22.69%.
For `O=C(NC1CCC1)C1CCC2(CN(C(=O)c3ccno3)C2)O1` (centres undefined), the INHIBITION is reported as 57.85%.
The result for `Cc1ccc(NC(=O)Nc2c(O)c3ccccc3oc2=O)cc1C` reads 8.92%; that for `O=C(CC1COCCN1)N1CCCN(C2Cc3ccccc3C2)CC1` (centres undefined), 46.02%; that for `CC(NC(=O)N1CCSC(C)(C)C1)c1noc(-c2ccccc2)n1` (centres undefined), 29.13%.
Take `CCSC1(CNc2ncc(Br)cn2)CCOCC1`: the INHIBITION was 13.53%.
Consider `N#Cc1cccc(N2CC3(CCN(C(=O)c4ccnnc4)C3)CC2=O)c1` (centres undefined), for which the INHIBITION is reported as 25.24%.
In the case of `CC[C@@H](c1ccccc1)n1c(CCN)n[nH]c1=O`, the INHIBITION amounted to 31.69%.
The value for `CC(C)CNc1nnc(SC(C(=O)NCc2cccnc2)C(C)C)s1` (centres undefined) was -16.56%; that for `COc1ccc(-c2nc3c([nH]2)CCCNC3=O)cc1OC` was 75.76%.
On to `CCc1nc(CNC(C)c2cccc(N3CCCC3=O)c2)cs1` (centres undefined), for which the INHIBITION is 0.45%.
Regarding `CC(=O)N1CCCN(CCn2nc3ccccn3c2=O)CC1`, the INHIBITION is reported as 52.66%.
For the compound `O=C(NCc1nnc2n1CCCCC2)N1CCC2(CCCCC2)C1`, the INHIBITION is given as 55.36%.
Regarding `CCOc1ccc(S(=O)(=O)N(CCOC)Cc2ccncc2)cc1F`, the INHIBITION turned out to be 60.35%.
For the compound `O=C(NS(=O)(=O)c1ccccc1C(F)(F)F)c1cccc2c1OCCO2`, the INHIBITION was 37.69%.
On to `Cc1cnc(C(=O)N2C[C@@H]3CC[C@H]2CN(c2cnccn2)C3)cn1`, for which the INHIBITION is reported as 53.98%.
Take `O=C(CNC(=O)c1ccccc1I)NCc1ccccc1F`: the INHIBITION was determined as -20.75%.
Regarding `COCCNC(=O)c1cnc(N(C)C)nc1C`, the INHIBITION is recorded as 12.85%.
As to `CC(=O)N1CCC(CCNC(C)c2cc(F)cc(F)c2)CC1` (centres undefined), the INHIBITION was 14.63%.
With `Cc1nc[nH]c1C(=O)N1CCCC2(CN(C)C(=O)O2)C1` (centres undefined), the INHIBITION was 1.06%.
As for `Cc1cc(C[C@@H]2COC[C@H]2NCc2ccccc2C(F)(F)F)on1`, the INHIBITION is 32.31%.
Consider `Cc1ccc(N2C(=O)N[C@@H]3CCN(C(=O)C4CCCC4)[C@@H]3C2=O)cc1`, for which the INHIBITION is given as -28.91%.
For `CN(CC(N)=O)Cc1ccc(F)cc1Cl`, the INHIBITION is -6.61%.
For `Cc1c(CN2CC[C@@H](N3CCC(O)CC3)[C@H](O)C2)[nH]c2ccc(Cl)cc12`, the INHIBITION is given as -31.36%.
For `CC(C)CN(CC(O)c1ccc(F)cc1)C(=O)c1cnsn1` (centres undefined), the INHIBITION is given as -36.72%.
Consider `Cc1oc(C(=O)O)cc1S(=O)(=O)Nc1ccc(Cl)c(Cl)c1`, for which the INHIBITION is listed as 16.79%.
As to `CCOc1cccc2c1OCC(=O)N(c1ccc(N(C)C)cc1)C2`, the INHIBITION was 43.74%.
As to `c1cnc(-c2nc(CN3CCn4c(nnc4C4CC4)C3)cs2)nc1`, the INHIBITION is given as 63.64%.
Consider `Cc1cnccc1CN1C[C@@H](O)[C@H](Oc2cccc(F)c2)C1`, for which the INHIBITION is listed as 8.5%.
The value for `Cc1ccc(CN2CCOC3(CCCN(c4cccc(F)c4)C3)C2)o1` (centres undefined) was 22.15%.
Turning to `CC1CCN(CCCNS(=O)(=O)c2cc(F)cc(F)c2)CC1`, the INHIBITION came out at 14.52%.
The value for `CC(C)S(=O)(=O)NCC1CCCN(C(=O)c2ccc3c(c2)OCCO3)C1` (centres undefined) was 21.39%; that for `CCn1c(C)cc(C(=O)NCc2cccc(S(=O)(=O)NC)c2)c1C` was 62.01%.
The result for `O=C(NCC1CCCO1)c1nc2c(s1)CCCN2Cc1ccccc1` (centres undefined) reads 29.3%; that for `CC1CCN(C(=O)[C@@H]2C[C@H]3OCC[C@H]3N(Cc3ccoc3)C2)CC1`, 23.1%; that for `O=C1CC2(CCN(Cc3ccco3)C2)CN1c1ccc2c(c1)OCO2` (centres undefined), 14.06%.
With `COc1cccc(-c2cccc(CN3C[C@H]4CC[C@@H](C3)N(C)C4=O)c2)c1`, the INHIBITION is 56.49%.
The result for `CN(Cc1cc(Br)cn1C)C(=O)c1cscn1` reads 30.06%; that for `CCn1ccnc1CN1CCN(C(C)C)CC1C` (centres undefined), -49.57%.
As to `Cc1nc(CN(C)C2CCCN(c3cccnn3)C2)oc1C` (centres undefined), the INHIBITION turned out to be -6.71%.
As for `Cc1nc(N2C[C@@H](CN3CCCCC3)[C@@H](CO)C2)c2sccc2n1`, the INHIBITION is reported as -38.35%.
As for `COc1cccc(OCC(=O)N(C)c2cccnc2N(C)C)c1`, the INHIBITION is -3.66%.
With `Cn1ccc(C(=O)NC2CCC23CCN(C(=O)c2ccccn2)CC3)c1` (centres undefined), the INHIBITION came to 53.29%.
In the case of `CN(C)S(=O)(=O)N1C[C@H]2CC[C@@H](C1)N(Cc1ccc3c(c1)OCCO3)C2`, the INHIBITION turned out to be 8.48%.
For `CN1[C@@H](C(=O)NCC2CC2)C[C@H]2CN(Cc3cccc(C#N)c3)C[C@H]21`, the INHIBITION is on record as 36.99%.
Take `CCn1nc(C)c(NC(=O)CN2CCC(c3ccccc3Cl)C2)c1C` (centres undefined): the INHIBITION was found to be 50.9%.
The value for `COC(=O)[C@@H]1Cc2ncn(C)c2CN1S(=O)(=O)c1ccc(C)cc1` was 6.24%; that for `CC(C)CN1CC[C@H](c2nnc(COc3ccc(F)cc3)o2)C1` was 10.65%; that for `CCC(C)N(Cc1ccsc1)C(=O)c1ccc2[nH]nnc2c1` (centres undefined) was 38.24%.
On to `O=C(NCCCN1CCCCC1)c1ccc(-n2ccc3ccccc32)s1`, for which the INHIBITION is recorded as 13.64%.
As to `CC(C)CNC(=O)C1=NOC2(CCN(Cc3ccc(C(C)C)cc3)C2)C1` (centres undefined), the INHIBITION worked out at 32.09%.
As for `Cc1nnsc1C(=O)NCCn1ccc(-c2ccncc2)n1`, the INHIBITION was -34.54%.
In the case of `CCn1cc(Cl)c(C(=O)Nc2ccc3c(c2)C(C)(C)C(=O)N3C)n1`, the INHIBITION is 14.61%.
Take `COc1cccc(C2(C(=O)NC3CCc4nccn4C3)CCCC2)c1` (centres undefined): the INHIBITION is on record as -5.74%.
As to `CO[C@@H]1CCN(C(=O)c2cc(C)on2)C[C@@H]1Cc1ccccc1`, the INHIBITION worked out at 52.91%.
With `CCc1cc(C(=O)N[C@@H]2CC[C@@H](N3CCOCC3)[C@@H]2O)no1`, the INHIBITION is -49.75%.
For `Cc1ccc(CN2CC[C@H]3C[C@H](C(=O)N(C)C)O[C@H]3C2)cc1`, the INHIBITION came out at 22.5%.
Consider `C=C(C)COc1cccc(C(=O)N(C)C(C)c2c(C)n[nH]c2C)c1` (centres undefined), for which the INHIBITION is on record as -10.92%.
Regarding `O=C(CN1C=Nc2ccccc2S1(=O)=O)NCCc1cccs1`, the INHIBITION was 6.12%.
